Screens (PubChem)
A selection: hits, their analogues and other compounds. The true share with any hit is near 1.3%.
MEX-5 binding – C. elegans MEX-5 TCR-2 RNA binding activity | MEX-5/FITC-TCR2 RNA binding, fluorescence polarization; stronger effect = lower value | activity score (negative = inhibition of binding), % at 10 µM | 300,000 compounds, 0.38% hits | AID 1832;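 active = inhibition past about -25% in most replicates, and total fluorescence under double the plate's negative control median, limit read from the data; inconclusive = replicates evenly split on the limit, or fluorescence at least double controls; inactive = too little inhibition in most replicates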;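 note: 0% = DMSO and -100% = 5 µM competing unlabeled TCR2 RNA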
Bcl-xL primary – inhibitors of human Bcl-xL; Q07817; GST-Bcl-xL / FITC-Bim BH3 peptide fluorescence polarization; inhibition, % at 10.9 µM; 320,000 compounds, 0.7% hits; AID 2129;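 active = inhibition above the mean of all tested compounds plus 3 SD, cutoff set per campaign, cut at about 30% in these data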;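 note: 0% = DMSO wells and 100% = unlabeled Bim-BH3 peptide competitor; inhibitors lower millipolarization by displacing the labeled peptide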
EBV gp42 inh – inhibitors of Epstein-Barr virus glycoprotein 42. 220,000 compounds, 0.42% hits. inhibition, % (tested at 21.74 µM). Fluorescence polarization binding assay, mP read-out. Q1HVG2; in the data active = inhibition above about 50%
Target sequence (Q1HVG2 whole entry, looked up): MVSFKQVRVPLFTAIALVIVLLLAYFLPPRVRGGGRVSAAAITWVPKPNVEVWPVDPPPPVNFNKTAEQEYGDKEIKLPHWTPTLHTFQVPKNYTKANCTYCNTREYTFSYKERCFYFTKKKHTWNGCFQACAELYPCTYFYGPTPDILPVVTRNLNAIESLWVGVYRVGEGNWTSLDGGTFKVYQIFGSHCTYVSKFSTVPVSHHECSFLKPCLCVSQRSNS
GLD-1 TGE inh – GLD-1-TGE RNA interaction inhibition (C. elegans); purified GLD-1 + fluorescein TGE RNA, fluorescence polarization; inhibition, % at 5.96 µM; 320,000 compounds, 0.44% hits;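 active = percent inhibition above a per-plate cutoff, the plate mean of test compounds plus 3 SD, cut at about 30% in these data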;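 note: 0% = DMSO wells with GLD-1 and probe and 100% = wells lacking GLD-1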
Target sequence (Q17339 whole entry, looked up): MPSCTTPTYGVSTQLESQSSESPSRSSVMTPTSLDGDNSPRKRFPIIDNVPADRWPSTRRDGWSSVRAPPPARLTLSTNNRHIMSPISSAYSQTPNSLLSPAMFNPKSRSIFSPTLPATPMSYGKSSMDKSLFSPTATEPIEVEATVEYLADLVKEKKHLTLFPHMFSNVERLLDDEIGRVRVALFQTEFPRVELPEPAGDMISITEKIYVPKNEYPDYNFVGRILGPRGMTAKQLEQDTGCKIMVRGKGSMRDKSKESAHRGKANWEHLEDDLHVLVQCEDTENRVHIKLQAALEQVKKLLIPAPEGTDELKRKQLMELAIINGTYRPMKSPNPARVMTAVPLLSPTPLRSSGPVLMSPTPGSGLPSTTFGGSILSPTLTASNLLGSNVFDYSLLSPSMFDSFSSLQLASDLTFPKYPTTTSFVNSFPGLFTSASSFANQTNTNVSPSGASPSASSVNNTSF
E coli Lon inh – inhibitors of E. coli Lon protease. P0A9M0. purified E. coli Lon protease, fluorescence polarization. inhibition, % at 7.94 µM. 360,000 compounds, 0.42% hits. AID 602123; in the data active = inhibition above about 13%, passing the limit was not always enough;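 note: 0% = enzyme with probe and DMSO and 100% = no enzyme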
E coli Lon conf – confirmation of E. coli Lon protease inhibitors; AID 602230; purified E. coli Lon, fluorescence polarization; 1,400 compounds, 31% hits; inhibition, % at 7.94 µM; shares compounds with E coli Lon inh; in the data active = inhibition above about 16%;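 note: 0% = enzyme with probe and DMSO and 100% = no enzyme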
The depositor's hits bear a star; ? = inconclusive; nt = no result given.

SMILES	MEX-5 binding	Bcl-xL primary	EBV gp42 inh	GLD-1 TGE inh	E coli Lon inh	E coli Lon conf
Cc1cc(C)n2nc(SCc3cc(=O)oc4ccc5ccccc5c34)nc2n1	3.6	19.6	7.9	13.0	14.4*	-12.4
COC(=O)c1cn(CC(=O)N2CCCCCC2)c2ccccc12	2.7	4.7	-2.1	8.2	-6.9	nt
Cc1c(C)n(C)c2ccc(C(=O)NCCCN3CCOCC3)cc12	1.0	3.3	nt	1.9	56.5*	-2.1
CN1C(=O)CCC2(c3ccccc3)CC=C(O)C=C12 (configuration not stated)	nt	nt	nt	nt	-0.5	nt
CCCCc1nc(NCCNC(=O)c2ccccc2)c(C#N)c2c1CSC(C)(C)C2	3.0	28.4	-10.2	7.9	12.4*	-0.9
CCc1ccccc1NC(=O)C1CCCN(c2ncnc3onc(-c4ccc(F)cc4)c23)C1 (configuration not stated)	0.5	3.5	nt	10.1	-0.9	nt
CCN1C(=O)c2ccccc2S(=O)c2ccc(C(=O)N3CCCCCC3)cc21 (configuration not stated)	3.4	-1.2	-6.7	-7.1	44.8*	-52.5
CCOC(=O)N1CCC(NC(=O)Cn2c3c(c(-c4ccccc4Cl)cc2=O)CCC3)CC1	-1.8	1.6	-9.8	6.3	19.8*	-9.4
CCOc1ccccc1N(CC(=O)NCCSc1ccccc1)S(C)(=O)=O	0.6	5.8	1.8	-0.5	-2.2	nt
CCn1c2ccc(Cl)cc2c2nc3ccccc3nc21	0.4	3.1	-1.9	11.7	nt	nt
CCN=c1scc(C)n1/N=C/c1cc(Br)c(O)c(Br)c1	0.2	7.2	-1.9	4.8	3.0	nt
COc1ccc(NC(=O)CN(C)C(=O)/C=C/c2ccc(OCc3ccccc3)cc2)cc1	0.7	-0.2	nt	5.2	19.2*	-7.7
Cc1ccc(CNC(=O)C(OC(=O)c2cccs2)C(C)C)cc1 (configuration not stated)	0.3	-0.1	nt	2.6	28.3*	-13.5
Cn1cc([N+](=O)[O-])c(C(=O)Nc2ccn(C34CC5CC(CC(C5)C3)C4)n2)n1	-0.3	-7.2	7.3	3.5	30.7*	-10.8
N#Cc1c(-c2ccccc2)cc(-c2ccc3c(c2)OCO3)[nH]c1=O	nt	-0.5	nt	1.8	-0.4	nt
O=C(NCc1ccncc1)C(F)(F)C(F)(F)C(=O)NCc1ccncc1	-1.0	-1.4	-11.4	5.8	16.6*	-4.3
Cn1c2ccccc2c2cc(/C=N/NC(=O)c3cc(O)cc(O)c3)ccc21	3.4	19.4	nt	6.9	5.8	nt
OCCC1CN(Cc2ccsc2)CCN1C1CCCC1 (configuration not stated)	1.9	2.5	-9.5	7.5	20.4*	2.7
CCOc1ccc(NC(=O)NCC2CCN(c3ccc(OC)cc3)C2)cc1 (configuration not stated)	-1.2	8.3	-0.8	3.5	23.0*	-10.4
Cc1ccccc1NC(=O)C1CCCN(c2ncnc3onc(-c4ccc(F)cc4)c23)C1 (configuration not stated)	1.1	3.9	nt	-0.4	16.1*	-15.1
CCSc1nc(N2CCOCC2)c2c(c1C#N)CC(C)(C)N(C)C2	0.0	8.1	-2.5	-1.2	-15.0	nt
O=C(Nc1ccc(S(=O)(=O)Nc2ncccn2)cc1)c1ccc(Br)s1	-0.2	4.5	-15.1	5.3	27.7*	34.2*
O=C(Cc1ccc(O)cc1)N/N=C/c1cccnc1	nt	nt	nt	nt	4.3	nt
On1nnc2ccccc21	0.9	-1.6	-20.3	5.3	0.2	nt
CCn1nnnc1SCC(=O)N(C)C1CCS(=O)(=O)C1 (configuration not stated)	nt	-4.9	nt	8.6	8.0	nt
SMILES	MEX-5 binding	Bcl-xL primary	EBV gp42 inh	GLD-1 TGE inh	E coli Lon inh	E coli Lon conf
COCCC(=O)N1CCC(Oc2ccc(C(=O)NCCn3cccn3)cc2)CC1	0.4	-0.2	nt	2.2	8.1	nt
O=C1N[C@@H](Cc2ccccc2)C(=O)N2[C@H]1C[C@]1([C@]34C[C@H]5C(=O)N[C@@H](Cc6ccccc6)C(=O)N5[C@H]3N(S(=O)(=O)c3ccccc3)c3ccccc34)c3ccccc3N(S(=O)(=O)c3ccccc3)[C@H]21	0.7	5.2	nt	2.8	54.8*	11.5
CCOc1cccc(/C=C(/C#N)c2nc3ccccc3[nH]2)c1OCC(=O)O	-2.7	2.5	nt	8.4	-14.9	nt
N#Cc1ccc(NC(=O)COC(=O)c2cccnc2Cl)cc1	nt	nt	nt	5.5	-7.3	nt
CCCCn1c2nc3ccccc3nc2c2c(=O)n(CCC)cnc21	4.5	4.2	-11.0	0.5	-11.9	nt
COc1ccc2nc(-c3ccco3)c(-c3ccco3)nc2c1	-10.1	49.1*	36.7	22.6	19.3*	-7.5
CCOc1ccccc1OCC(=O)NN=C1CCCC(=O)C1	nt	nt	nt	0.0	35.9*	3.6
C[C@H](CO)N1C[C@H](C)[C@@H](CN(C)S(=O)(=O)c2cn(C)cn2)Oc2cc(Br)ccc2S1(=O)=O	nt	nt	nt	nt	-4.7	nt
CC1(Cc2ccc(C(F)(F)F)o2)C(=O)Nc2cc(-c3ccc(F)cc3F)ccc21 (configuration not stated)	nt	nt	nt	nt	-2.3	nt
O=C(C[C@H]1C/C=C\CC[C@@H](Cc2ccc(F)cc2)C(=O)OCCNC1=O)NCCO	nt	nt	nt	6.4	-4.7	nt
CN1Cc2c(N3CCOCC3)nc(SCc3ccccc3)c(C#N)c2CC1(C)C	-0.4	16.0	2.1	20.7	44.7*	-5.0
Cc1ccc2c(c1)=C(c1sc(N(C)c3ccc(O)cc3)nc1O)C(=O)N=2	0.7	7.6	nt	-7.4	-15.6	nt
O=C(c1cc(COc2ccc(F)cc2F)on1)N1CC2C[C@@H]3CC1C[C@H](C2)C3	-0.9	0.1	nt	0.8	-6.6	nt
CN(C)CCNc1oc(COc2cccc(Cl)c2)nc1C#N	2.5	18.8	-11.4	10.5	20.1*	-16.1
CC1(C)Cc2c(c(-c3ccco3)[nH]c(=O)c2C#N)CS1	-22.7	109.8*	31.9	93.5*	33.5*	28.6*
CC(=O)Nc1cc(NC(C)=O)cc(C(=O)N2CCCC3CCCCC32)c1 (configuration not stated)	-4.1	7.8	nt	-13.7	-5.0	nt
Cc1ccc(OCC(=O)N/N=C2\CC(=O)CC(C)(C)C2)c(Br)c1	3.1	nt	nt	nt	15.2*	-7.5
CC/C(=N/Nc1ccc(Cl)cc1)c1cnnc(SC)n1	nt	10.2	1.5	6.4	8.8	nt
CCSc1nnc(-c2cccs2)o1	-1.8	2.9	-4.1	-5.8	64.7*	-3.2
CC(C)OC(=O)Nc1ccc2c(c1)N(C(=O)CCN1CCOCC1)c1ccccc1CC2	-0.4	0.5	-11.7	1.9	4.9	nt
Cc1nc2ccc([N+](=O)[O-])cc2c(=O)n1Cc1ccccc1Br	1.1	3.6	nt	7.5	-1.4	nt
COc1ccc2nc3cc(Cl)ccc3c(Nc3cc(C(C)C)c(O)cc3C)c2c1	-0.7	-4.4	14.8	4.9	11.4	nt
c1ccc(CSc2nnc(-c3cccs3)o2)cc1	-0.8	5.7	13.4	4.4	-4.2	nt
S=C1SCN(Cc2cccnc2)CN1Cc1cccnc1	0.7	15.4	-12.3	3.4	-10.5	nt
Cc1ccc(/C=C/C(=O)NCCCN2CCN(CCCNC(=O)/C=C/c3ccc(C)o3)CC2)o1	0.6	6.3	-0.4	-1.7	27.1*	-3.2
CCC(=O)NC(c1cccs1)c1ccc2cccnc2c1O (configuration not stated)	-2.6	4.7	-3.5	-7.3	21.2*	1.1
O=[N+]([O-])c1cnc(N2CCCCC2)c([N+](=O)[O-])c1	5.4	21.4	-6.9	28.0	54.7*	-11.4
